Measured values reported in the supplement of paper PMC11732987, “Enantioselective OTUD7B fragment discovery through chemoproteomics screening and high-throughput optimisation” (Communications Chemistry, 2025).

What was measured:
Experiment in all cases: log2 ratio of Biotin-Ahx-Ub-VS probe labelling (fragment/DMSO); higher = less target engagement (more negative = stronger competition), active = hit call of the paper (q ≤ 0.05, log2 ratio ≤ -1)
Details in all cases: compound concentration: 200 uM; treatment time: 3 h
[1] = target: T1, USP42 (UniProt Q9H9J4)
T1 sequence (whole entry): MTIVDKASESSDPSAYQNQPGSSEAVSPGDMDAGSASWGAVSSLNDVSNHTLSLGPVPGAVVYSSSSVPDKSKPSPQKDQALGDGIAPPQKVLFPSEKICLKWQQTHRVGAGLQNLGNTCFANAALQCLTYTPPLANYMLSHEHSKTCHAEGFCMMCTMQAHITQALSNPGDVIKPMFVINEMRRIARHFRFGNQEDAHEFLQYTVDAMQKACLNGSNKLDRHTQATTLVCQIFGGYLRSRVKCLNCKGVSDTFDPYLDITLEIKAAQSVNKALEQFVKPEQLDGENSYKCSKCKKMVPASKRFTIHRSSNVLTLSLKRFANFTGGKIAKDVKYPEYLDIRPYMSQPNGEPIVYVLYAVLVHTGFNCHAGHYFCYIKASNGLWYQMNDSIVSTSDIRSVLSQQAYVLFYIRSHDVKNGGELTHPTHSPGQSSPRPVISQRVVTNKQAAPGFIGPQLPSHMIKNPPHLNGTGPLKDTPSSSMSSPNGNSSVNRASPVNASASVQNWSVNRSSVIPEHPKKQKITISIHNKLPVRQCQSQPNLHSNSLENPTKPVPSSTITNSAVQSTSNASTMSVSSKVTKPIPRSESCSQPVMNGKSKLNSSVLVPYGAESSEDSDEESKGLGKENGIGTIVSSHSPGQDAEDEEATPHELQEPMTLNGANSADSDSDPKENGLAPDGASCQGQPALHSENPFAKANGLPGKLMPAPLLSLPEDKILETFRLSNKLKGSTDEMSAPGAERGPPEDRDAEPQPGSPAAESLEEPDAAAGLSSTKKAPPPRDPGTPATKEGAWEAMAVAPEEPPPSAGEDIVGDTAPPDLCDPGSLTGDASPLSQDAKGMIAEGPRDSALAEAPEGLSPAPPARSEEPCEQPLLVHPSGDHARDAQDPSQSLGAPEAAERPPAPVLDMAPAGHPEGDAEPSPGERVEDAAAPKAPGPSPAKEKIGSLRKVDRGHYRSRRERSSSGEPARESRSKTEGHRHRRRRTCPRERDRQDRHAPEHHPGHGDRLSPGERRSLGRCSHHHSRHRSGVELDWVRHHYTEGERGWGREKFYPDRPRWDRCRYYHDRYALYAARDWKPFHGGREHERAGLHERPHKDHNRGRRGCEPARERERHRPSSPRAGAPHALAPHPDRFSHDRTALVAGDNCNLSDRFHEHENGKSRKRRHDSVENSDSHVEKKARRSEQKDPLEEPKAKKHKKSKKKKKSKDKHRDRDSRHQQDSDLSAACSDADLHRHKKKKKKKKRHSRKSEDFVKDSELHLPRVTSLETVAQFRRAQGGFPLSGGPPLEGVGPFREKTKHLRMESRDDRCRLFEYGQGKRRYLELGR
Method in brief: (§1)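 Lysate from HEK293T cells, 495 µg per sample in Tris/CHAPS/IGEPAL buffer with protease inhibitors, was treated for 3 h in triplicate with fragment at 200 µM or vehicle. Biotin-Ahx-Ub-VS was next added at 0.5 µM final for 1 h. The labelled DUBs were enriched with NeutrAvidin, digested with LysC and trypsin, and run by diaPASEF LC-MS/MS, with values given as average log2 fragment/vehicle ratios by unpaired t-test on global-median-normalised Spectronaut quantities of proteins with ≥2 unique peptides.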

[2] = target: USP46 (UniProt P62068)
Method in brief: as §1

[3] = target: T2, USP47 (UniProt Q96K76)
T2 sequence (whole entry): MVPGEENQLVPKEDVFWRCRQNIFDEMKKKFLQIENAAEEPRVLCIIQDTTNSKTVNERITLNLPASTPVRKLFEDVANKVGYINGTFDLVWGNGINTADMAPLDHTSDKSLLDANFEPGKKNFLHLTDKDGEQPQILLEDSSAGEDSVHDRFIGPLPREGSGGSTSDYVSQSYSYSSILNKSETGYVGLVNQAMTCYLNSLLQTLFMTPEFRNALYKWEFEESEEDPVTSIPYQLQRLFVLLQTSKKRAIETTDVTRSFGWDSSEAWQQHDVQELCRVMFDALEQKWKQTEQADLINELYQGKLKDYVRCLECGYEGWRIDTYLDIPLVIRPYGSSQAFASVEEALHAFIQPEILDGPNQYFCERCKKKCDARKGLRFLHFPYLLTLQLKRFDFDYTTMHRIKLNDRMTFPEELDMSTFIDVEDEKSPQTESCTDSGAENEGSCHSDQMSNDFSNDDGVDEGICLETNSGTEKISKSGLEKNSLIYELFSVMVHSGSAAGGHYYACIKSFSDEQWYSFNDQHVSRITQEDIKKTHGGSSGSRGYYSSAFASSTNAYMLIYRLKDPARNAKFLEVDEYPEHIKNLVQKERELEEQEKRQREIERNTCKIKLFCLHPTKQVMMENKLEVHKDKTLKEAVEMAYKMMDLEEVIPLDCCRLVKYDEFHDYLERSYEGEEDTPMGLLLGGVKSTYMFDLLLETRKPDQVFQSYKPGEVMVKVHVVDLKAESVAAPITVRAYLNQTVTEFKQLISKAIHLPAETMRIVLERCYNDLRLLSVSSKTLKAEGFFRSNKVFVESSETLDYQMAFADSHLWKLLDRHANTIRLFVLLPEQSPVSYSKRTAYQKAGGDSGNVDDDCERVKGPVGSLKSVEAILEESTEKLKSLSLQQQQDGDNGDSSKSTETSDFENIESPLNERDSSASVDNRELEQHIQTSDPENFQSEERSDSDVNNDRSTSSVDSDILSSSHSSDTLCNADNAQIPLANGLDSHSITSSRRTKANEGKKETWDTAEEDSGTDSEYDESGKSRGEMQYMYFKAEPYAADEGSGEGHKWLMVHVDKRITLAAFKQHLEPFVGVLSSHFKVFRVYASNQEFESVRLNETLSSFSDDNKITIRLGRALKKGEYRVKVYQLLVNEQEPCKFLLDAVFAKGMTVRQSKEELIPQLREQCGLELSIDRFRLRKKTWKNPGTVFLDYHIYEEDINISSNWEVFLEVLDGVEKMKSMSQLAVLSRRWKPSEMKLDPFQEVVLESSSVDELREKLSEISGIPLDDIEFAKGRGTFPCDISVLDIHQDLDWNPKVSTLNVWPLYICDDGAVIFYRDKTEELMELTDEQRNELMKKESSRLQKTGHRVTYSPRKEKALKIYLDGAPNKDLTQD
Method in brief: as §1

[4] = target: T3, USP48 (UniProt Q86UV5)
T3 sequence (whole entry): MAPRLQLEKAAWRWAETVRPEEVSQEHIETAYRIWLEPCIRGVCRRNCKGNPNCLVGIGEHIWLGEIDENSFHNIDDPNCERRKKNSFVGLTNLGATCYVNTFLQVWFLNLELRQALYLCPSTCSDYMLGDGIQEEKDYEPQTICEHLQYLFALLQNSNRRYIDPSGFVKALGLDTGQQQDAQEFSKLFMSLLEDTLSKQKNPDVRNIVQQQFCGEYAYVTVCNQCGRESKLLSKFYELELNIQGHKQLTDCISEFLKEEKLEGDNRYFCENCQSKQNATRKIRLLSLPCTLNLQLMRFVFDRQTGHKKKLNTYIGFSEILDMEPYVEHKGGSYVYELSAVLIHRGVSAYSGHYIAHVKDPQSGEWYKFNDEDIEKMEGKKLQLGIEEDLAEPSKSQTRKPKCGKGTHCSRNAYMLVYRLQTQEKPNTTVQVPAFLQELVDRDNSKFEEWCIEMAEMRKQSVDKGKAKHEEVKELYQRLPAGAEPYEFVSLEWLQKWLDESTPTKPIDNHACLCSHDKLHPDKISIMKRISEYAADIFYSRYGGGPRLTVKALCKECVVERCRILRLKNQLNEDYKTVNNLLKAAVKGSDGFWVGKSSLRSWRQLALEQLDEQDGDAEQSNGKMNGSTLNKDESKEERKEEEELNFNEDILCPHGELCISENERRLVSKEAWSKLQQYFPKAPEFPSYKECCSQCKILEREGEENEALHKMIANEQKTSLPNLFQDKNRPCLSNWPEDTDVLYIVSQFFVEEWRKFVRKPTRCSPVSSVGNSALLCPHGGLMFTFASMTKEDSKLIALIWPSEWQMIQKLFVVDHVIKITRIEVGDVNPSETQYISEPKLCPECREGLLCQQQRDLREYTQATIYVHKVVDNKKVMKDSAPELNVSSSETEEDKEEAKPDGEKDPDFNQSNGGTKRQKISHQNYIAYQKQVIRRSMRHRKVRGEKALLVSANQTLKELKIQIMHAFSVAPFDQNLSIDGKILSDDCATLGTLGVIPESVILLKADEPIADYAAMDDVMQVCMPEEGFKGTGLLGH
Method in brief: as §1

[5] = target: T4, USP5 (UniProt P45974)
T4 sequence (whole entry): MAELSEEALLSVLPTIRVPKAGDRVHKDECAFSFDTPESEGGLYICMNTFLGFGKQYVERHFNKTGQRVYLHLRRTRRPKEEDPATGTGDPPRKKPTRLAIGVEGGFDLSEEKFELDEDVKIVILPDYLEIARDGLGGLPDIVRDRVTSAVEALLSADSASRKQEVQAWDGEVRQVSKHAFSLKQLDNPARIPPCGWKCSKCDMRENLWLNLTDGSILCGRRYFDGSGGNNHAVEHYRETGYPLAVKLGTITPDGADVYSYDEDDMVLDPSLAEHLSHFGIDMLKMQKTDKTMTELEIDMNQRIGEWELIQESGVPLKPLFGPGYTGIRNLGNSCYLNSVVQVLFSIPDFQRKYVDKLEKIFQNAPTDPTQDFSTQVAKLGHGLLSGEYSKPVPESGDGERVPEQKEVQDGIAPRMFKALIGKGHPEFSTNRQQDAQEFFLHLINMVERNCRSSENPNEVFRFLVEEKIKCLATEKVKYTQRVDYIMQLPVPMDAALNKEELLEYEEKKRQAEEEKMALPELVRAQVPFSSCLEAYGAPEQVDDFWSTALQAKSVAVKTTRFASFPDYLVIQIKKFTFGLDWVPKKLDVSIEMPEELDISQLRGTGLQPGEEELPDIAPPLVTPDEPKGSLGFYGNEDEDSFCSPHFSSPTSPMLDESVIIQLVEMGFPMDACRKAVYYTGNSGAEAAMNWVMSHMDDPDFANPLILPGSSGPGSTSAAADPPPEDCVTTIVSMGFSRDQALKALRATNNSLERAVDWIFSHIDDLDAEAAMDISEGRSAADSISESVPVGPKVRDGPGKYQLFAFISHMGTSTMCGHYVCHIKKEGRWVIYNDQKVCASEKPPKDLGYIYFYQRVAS
Method in brief: as §1

[6] = target: USP54 (UniProt Q70EL1)
Method in brief: as §1

[7] = target: USP7 (UniProt Q93009)
Method in brief: as §1

[8] = target: T5, USP8 (UniProt P40818)
T5 sequence (whole entry): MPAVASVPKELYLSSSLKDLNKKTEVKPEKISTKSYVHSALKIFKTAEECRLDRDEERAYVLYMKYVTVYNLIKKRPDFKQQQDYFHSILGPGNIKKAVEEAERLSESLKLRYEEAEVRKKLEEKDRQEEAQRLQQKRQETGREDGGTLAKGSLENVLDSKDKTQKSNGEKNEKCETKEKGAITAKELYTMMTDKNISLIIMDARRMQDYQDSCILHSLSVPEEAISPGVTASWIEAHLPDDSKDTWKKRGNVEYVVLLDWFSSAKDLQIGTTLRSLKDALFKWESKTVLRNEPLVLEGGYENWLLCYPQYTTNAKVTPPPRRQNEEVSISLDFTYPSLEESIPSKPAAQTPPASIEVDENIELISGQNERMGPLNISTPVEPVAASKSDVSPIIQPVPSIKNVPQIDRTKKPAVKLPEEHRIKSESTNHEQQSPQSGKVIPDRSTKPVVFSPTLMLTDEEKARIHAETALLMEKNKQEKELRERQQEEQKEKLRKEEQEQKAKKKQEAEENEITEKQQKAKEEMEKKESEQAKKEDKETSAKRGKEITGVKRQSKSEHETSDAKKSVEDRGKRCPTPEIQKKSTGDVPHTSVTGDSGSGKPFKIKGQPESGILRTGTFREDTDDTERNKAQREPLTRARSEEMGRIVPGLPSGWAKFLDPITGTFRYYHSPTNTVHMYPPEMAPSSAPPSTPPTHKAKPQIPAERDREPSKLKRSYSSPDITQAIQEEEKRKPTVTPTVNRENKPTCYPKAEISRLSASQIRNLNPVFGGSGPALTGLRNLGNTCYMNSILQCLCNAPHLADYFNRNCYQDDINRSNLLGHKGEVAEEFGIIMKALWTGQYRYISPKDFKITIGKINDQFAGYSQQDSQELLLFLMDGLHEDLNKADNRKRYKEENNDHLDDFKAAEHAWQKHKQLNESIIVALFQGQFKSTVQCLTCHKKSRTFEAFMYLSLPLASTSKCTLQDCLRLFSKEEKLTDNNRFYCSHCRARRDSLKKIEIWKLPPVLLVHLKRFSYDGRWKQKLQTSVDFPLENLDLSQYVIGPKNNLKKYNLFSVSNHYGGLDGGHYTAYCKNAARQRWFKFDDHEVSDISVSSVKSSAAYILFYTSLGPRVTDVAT
Method in brief: as §1

[9] = target: USP9X (UniProt Q93008)
Method in brief: as §1

[10] = target: UniProt O00487
Method in brief: as §1

Measured: log2 ratio of Biotin-Ahx-Ub-VS probe labelling

Chain of USP46 (P62068 whole entry): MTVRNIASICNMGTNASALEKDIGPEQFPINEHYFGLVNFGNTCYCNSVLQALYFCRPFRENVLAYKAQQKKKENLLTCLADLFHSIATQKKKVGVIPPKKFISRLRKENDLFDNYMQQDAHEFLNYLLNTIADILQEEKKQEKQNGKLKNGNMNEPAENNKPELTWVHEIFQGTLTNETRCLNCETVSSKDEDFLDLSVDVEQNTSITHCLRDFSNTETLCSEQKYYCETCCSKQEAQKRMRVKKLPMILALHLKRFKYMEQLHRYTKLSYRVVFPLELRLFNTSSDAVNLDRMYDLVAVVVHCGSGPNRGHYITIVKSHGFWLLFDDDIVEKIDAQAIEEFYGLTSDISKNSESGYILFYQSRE
Chain of USP54 (Q70EL1 whole entry): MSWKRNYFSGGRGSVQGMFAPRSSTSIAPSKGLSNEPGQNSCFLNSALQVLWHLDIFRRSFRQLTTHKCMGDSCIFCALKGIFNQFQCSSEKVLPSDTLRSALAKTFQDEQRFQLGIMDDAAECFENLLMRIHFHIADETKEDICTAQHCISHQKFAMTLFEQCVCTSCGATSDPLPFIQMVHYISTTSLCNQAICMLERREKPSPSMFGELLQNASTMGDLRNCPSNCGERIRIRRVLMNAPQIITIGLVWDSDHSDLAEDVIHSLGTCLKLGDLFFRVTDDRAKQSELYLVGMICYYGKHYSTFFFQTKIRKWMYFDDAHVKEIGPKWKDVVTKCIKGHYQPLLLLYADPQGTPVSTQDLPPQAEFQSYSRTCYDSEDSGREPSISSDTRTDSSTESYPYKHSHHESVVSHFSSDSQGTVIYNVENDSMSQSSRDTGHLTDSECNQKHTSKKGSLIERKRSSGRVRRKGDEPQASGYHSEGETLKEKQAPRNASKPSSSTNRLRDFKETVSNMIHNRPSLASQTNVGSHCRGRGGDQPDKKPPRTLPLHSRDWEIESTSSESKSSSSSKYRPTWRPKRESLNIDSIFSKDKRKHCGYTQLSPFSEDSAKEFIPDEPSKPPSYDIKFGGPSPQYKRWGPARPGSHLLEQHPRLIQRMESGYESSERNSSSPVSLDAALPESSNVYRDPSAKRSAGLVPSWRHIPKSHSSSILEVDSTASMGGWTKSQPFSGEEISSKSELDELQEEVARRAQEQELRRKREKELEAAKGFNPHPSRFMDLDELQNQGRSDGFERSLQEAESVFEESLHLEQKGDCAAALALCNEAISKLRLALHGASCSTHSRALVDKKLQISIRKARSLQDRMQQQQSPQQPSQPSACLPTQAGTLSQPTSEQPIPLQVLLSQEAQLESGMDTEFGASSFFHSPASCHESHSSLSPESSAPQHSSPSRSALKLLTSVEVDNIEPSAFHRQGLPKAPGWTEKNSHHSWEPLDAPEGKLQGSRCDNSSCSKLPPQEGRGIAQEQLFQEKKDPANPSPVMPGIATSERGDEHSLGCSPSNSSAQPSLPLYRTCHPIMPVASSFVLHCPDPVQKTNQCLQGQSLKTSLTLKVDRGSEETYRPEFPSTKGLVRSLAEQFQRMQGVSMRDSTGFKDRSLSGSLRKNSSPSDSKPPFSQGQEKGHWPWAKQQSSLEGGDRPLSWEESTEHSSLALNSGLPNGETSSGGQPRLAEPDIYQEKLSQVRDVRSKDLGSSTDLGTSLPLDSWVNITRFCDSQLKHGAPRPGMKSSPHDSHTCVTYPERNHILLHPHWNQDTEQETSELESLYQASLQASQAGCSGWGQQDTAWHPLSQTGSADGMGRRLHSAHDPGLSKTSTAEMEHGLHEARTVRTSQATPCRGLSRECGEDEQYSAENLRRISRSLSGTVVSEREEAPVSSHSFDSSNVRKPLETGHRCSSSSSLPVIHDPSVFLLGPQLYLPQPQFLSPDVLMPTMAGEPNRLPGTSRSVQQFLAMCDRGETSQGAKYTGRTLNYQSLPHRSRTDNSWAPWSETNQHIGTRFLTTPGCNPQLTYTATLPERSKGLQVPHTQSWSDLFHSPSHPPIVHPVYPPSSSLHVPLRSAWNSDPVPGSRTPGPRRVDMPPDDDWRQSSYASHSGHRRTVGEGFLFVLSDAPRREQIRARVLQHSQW
Chain of UniProt O00487 (O00487 whole entry): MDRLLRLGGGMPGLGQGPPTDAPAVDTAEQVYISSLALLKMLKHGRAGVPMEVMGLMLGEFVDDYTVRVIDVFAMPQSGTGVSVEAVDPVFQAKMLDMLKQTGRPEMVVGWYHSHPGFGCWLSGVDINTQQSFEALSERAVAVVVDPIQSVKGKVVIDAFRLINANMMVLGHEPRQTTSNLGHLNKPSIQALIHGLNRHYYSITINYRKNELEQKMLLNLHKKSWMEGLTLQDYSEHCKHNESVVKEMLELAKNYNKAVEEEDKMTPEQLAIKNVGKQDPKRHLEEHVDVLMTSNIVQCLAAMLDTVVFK
Chain of USP9X (Q93008 whole entry): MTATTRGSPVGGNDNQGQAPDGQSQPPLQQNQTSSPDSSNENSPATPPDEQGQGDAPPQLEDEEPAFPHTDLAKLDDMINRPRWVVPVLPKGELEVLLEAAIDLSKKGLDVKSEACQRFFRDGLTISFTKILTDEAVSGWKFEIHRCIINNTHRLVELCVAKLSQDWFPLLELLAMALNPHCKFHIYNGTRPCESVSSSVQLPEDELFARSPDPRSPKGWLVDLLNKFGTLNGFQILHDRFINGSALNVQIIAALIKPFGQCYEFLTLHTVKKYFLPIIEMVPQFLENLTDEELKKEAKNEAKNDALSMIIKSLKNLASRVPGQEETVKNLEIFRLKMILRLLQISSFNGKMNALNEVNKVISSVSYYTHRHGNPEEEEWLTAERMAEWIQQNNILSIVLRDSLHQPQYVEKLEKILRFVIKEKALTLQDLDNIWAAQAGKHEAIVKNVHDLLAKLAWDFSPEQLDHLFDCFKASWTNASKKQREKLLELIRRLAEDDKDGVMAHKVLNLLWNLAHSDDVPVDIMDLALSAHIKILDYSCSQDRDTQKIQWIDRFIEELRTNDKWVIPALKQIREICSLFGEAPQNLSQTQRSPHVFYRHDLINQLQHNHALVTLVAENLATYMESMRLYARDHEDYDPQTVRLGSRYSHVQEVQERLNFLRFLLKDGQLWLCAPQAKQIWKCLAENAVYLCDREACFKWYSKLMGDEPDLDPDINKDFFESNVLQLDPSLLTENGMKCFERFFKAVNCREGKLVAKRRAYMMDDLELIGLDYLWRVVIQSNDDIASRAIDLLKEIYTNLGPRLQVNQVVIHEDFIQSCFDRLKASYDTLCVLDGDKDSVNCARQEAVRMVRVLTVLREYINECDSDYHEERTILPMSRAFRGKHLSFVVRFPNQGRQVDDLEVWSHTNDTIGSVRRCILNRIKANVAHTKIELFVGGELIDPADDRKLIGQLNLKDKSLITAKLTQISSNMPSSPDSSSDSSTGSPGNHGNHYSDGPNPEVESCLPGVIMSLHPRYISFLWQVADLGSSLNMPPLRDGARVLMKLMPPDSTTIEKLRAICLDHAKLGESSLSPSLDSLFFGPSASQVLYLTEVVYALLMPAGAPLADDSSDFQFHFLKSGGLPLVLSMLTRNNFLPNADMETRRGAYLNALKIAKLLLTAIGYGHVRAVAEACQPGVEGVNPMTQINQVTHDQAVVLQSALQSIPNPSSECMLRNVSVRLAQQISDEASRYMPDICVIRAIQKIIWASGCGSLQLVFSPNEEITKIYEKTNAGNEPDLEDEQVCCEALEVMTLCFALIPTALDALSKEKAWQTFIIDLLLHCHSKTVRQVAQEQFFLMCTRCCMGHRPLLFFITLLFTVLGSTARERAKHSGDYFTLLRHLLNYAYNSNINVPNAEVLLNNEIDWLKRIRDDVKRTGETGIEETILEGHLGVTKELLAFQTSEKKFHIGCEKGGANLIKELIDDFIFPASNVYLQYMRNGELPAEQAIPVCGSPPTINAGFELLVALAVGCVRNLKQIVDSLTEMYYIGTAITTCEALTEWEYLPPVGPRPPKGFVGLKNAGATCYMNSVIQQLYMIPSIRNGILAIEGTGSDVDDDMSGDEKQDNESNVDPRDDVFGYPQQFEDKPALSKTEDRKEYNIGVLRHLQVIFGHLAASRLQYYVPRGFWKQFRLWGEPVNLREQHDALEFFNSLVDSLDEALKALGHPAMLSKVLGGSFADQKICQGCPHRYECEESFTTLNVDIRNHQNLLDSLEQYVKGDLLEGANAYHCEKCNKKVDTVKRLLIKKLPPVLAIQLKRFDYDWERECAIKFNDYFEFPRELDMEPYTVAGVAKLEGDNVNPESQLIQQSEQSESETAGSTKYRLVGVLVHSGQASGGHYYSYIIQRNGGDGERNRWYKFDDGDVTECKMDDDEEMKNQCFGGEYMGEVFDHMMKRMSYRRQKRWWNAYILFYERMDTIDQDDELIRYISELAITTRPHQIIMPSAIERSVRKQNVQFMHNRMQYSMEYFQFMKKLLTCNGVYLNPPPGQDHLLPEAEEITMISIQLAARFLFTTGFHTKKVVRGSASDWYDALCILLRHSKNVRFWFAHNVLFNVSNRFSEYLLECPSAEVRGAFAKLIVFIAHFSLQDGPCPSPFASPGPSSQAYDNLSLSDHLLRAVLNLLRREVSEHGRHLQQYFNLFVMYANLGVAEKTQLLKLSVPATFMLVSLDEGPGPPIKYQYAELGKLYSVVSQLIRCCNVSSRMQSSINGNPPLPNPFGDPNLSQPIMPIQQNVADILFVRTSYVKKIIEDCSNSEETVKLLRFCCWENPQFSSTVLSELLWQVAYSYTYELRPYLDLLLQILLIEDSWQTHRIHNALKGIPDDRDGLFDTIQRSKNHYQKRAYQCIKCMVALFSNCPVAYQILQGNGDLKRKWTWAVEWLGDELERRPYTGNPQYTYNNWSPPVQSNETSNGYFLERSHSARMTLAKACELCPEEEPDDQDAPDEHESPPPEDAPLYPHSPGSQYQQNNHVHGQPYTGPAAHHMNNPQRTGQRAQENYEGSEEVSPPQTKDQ

COc1ccc(Cl)cc1NC(=O)CCl
inactive: [1] 0.21 | [2] -0.265 | [3] -0.266 | [4] -0.394 | [5] -0.409 | [6] 0.0369 | [7] -0.593 | [8] -0.171 | [9] -0.48 | [10] -0.298

O=C(CCl)N1CCOC2(CCC2)C1
inactive: [1] 0.183 | [2] 0.171 | [3] -0.386 | [4] -0.474 | [5] 0.109 | [6] -0.395 | [7] 0.0903 | [8] -0.347 | [9] 0.105 | [10] -0.0639

C[C@H]1CN(C(=O)CCl)CCN1C(=O)c1cnn(C)c1.Cl
inactive: [1] 0.109 | [2] -0.0724 | [3] -0.522 | [4] -0.436 | [5] 0.184 | [6] -0.0291 | [7] -0.353 | [8] -0.184 | [9] -0.221 | [10] -0.129
